High-throughput results deposited in PubChem BioAssay by National Center for Advancing Translational Sciences (NCATS).
IL-1B inflam inh – inhibitors of inflammasome signaling (IL-1 beta secretion). AID 743279. activity change, % at 57.5 µM. 4.7% of 360,000 active. THP-1 LPS/ATP IL-1B secretion, AlphaLISA, 16 h; hits give low values; in the data active = activity change below about -50%; inconclusive = mostly about -30% to -49%; also: % is scaled to controls: 0 for no effect and ±100 for the full control effect
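Secreted IL-1B measured by AlphaLISA bead assay after 16 h compound exposure of THP-1 cells; compounds (final up to 57.5 uM) added 1 h before LPS (250 ng/mL) and ATP (1.25 mM) stimulation; lower signal means less secretion.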
TDP1 cell noCPT – qHTS for Inhibitors of human tyrosyl-DNA phosphodiesterase 1 (TDP1): qHTS in cells in absence of CPT; DT40 Tdp1-/- hTDP1 cells, no CPT, ATP luminescence, 48 h; Potency, µM (highest dose often 46.2 µM), without a hit: at the highest dose activity change, negative = growth inhibition, hits mostly inhibitors; 15% of 420,000 active; also: potency is read from the fitted curve at half-maximal effect; % is scaled to controls: 0 for no effect and ±100 for the full control effect; nearly all actives have a fitted effect of over 55% in size
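A cellular qHTS used chicken DT40 cells lacking endogenous Tdp1 but carrying stably transfected human TDP1. Compounds were applied without camptothecin, and cell growth kinetics were judged by ATP-dependent luminescence after ≥48 hr.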
SW480 rerep – DNA re-replication induction in SW480 cells. SW480 DNA re-replication, Hoechst DNA content imaging, 48 h. AID 624297. Potency, µM (doses to about 46.1 µM), for inactives: at the highest dose re-replication activation, most hits filed as activators. 1.8% of 340,000 active; also: potency is read from the fitted curve at half-maximal effect; % of control where 0% means no effect; nearly all actives have a fitted effect of over 55% in size
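Per well, 250 cells were exposed to pinned compound for 48 hr. Nuclear DNA was visualised with Hoechst (40 min, 37 C) and total object intensity recorded by fluorescence scanning.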
MCF10A rereplic – inducers of DNA re-replication in MCF 10A breast cells; MCF 10A DNA re-replication, Hoechst nuclear intensity, 48 h; 2.9% of 350,000 active; Potency, µM (top dose mostly 46.1 µM), inactives show at the highest dose activity, positive = re-replication, actives largely listed as activators; also: potency is read from the fitted curve at half-maximal effect; % of control where 0% means no effect; nearly all actives have a fitted effect of over 50% in size
TDP1 cell CPT – DT40-hTDP1 cell growth loss with CPT; chicken DT40 Tdp1-/-;hTDP1 cells + 20 nM CPT, ATP luminescence, 48 h; 12% of 420,000 active; Potency, µM (doses to about 46.2 µM), for the others: at the top dose activity change, negative = growth inhibition, actives largely listed as inhibitors; also: potency is read from the fitted curve at half-maximal effect; % is scaled to controls: 0 for no effect and ±100 for the full control effect; nearly all actives have a fitted effect of over 55% in size
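Chicken DT40 Tdp1-/- cells stably complemented with human TDP1 were seeded at 400 cells/well in medium containing 20 nM camptothecin, exposed to pin-transferred compounds, and grown at 37 °C for at least 48 hr. Viability was read as ATP luminescence.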
Chronic BCR inh – inhibitors of chronic active B-cell receptor signaling; ABC-DLBCL IkBa-CBG/CBR reporter, luminescence ratio, 4 h; 0.05% of 340,000 active; Potency, µM (top dose mostly 46.1 µM), for inactives: at the highest dose activity change, negative = inhibition, actives largely listed as inhibitors; active = well fitted inhibition curve with a large enough effect in the signal ratio, with a control signal flat, not every such curve was filed as active; inconclusive = small, poorly fitted or top-dose-only effect, or effect the other way, or a change in a side signal; the % refers to the signal ratio;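 also: potency is read from the fitted curve at half-maximal effect; plate controls were basal doxycycline-induced cells for no effect and cells given 10 µM MG132 for full effect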
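TMD8 human ABC-DLBCL cells with doxycycline-inducible IκBα–green luciferase fusion and unfused red luciferase, in 0.5% FBS medium; compounds up to 46 uM, 4 h at 37C. Green/red luminescence ratio, filter-overlap corrected, fitted to concentration-response curves.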
* = called active by the depositor; i = inactive; ? = inconclusive; · = no result given; [ ] = dose if it differs, or a comment. Shown are actives, neighbours in structure and some others; about 19% of the full set was active somewhere. Unless noted, calls follow the shape of the dose curve; as a rule, active = well fitted curve in the direction sought with a large enough effect; inconclusive = small, poorly fitted or top-dose-only effect, or another doubt; inactive = no such curve, though single readings can be large; an effect the other way counts as inactive or inconclusive.

SMILES	IL-1B inflam inh	TDP1 cell noCPT	SW480 rerep	MCF10A rereplic	TDP1 cell CPT	Chronic BCR inh
CN(C(=O)COC(=O)CNC(=O)c1ccc(C(C)(C)C)cc1)c1c(N)n(Cc2ccccc2)c(=O)[nH]c1=O	-1	-8%	-1%	-1%	2%	0%
CCCS(=O)(=O)NC(=O)C1(C)CCCN(C(=O)c2cccc(Cl)c2)C1 (centres undefined)	-10	-12%	·	·	17%	·
S=c1[nH]c2ccccc2n1CCOc1ccccc1	43	0%	?	-2%	-2%	-1%
Cc1ccc2nc(CSc3nnc(NC(=O)COc4ccccc4F)s3)cc(=O)n2c1	·	0%	·	·	7%	·
C#CCNC(=O)C1=C[C@@H](c2cn(C(C)=O)c3ccccc23)C[C@@H](OCc2ccc(CO)cc2)O1	17	23µM*	?	5%	23µM*	12%
Oc1ccc(Cl)cc1N=Nc1ccccc1	9	-28%	3%	4%	-21%	6%
CCOC(=O)c1c(C)[nH]c(C)c1C(=O)COC(=O)[C@@H](NC(=O)c1ccccc1OCC)C(C)C	-5	21µM*	2%	?	?	-19%
COC(=O)c1ccc(NC(=O)c2ccccc2NS(C)(=O)=O)cc1	23	?	-5%	-6%	?	?
CNC(=O)c1ccc(Nc2nc(-c3ccccc3)nc3ccccc23)cc1	-90*	13µM*	-2%	?	16µM*	?
CC1(C)OC(=O)C2=C(C[C@@H](C3CCCCC3)O[C@H]2c2ccccc2)O1	42	16µM*	·	·	?	·
Cc1ccccc1OCCCCCNCCO	1	-29%	-8%	25%	-8%	4%
N=c1n(CCO)c2ccccc2n1CCOc1ccccc1	-9	?	-1%	0%	?	0%
COc1cccc(C2=NCCc3cc4c(cc32)OCO4)c1OC	-6	?	-693%	1%	-3%	1%
Cc1cc(C=O)c(C)n1-c1ccc(N2CCOCC2)c([N+](=O)[O-])c1	-4	?	1%	-9%	?	-3%
Cc1ccccc1CN(CC(=O)Nc1cccc([N+](=O)[O-])c1)S(=O)(=O)c1ccc(Cl)cc1	?	?	?	16%	?	?
Cc1c(N2C(=O)CSC2=S)c(=O)n(-c2ccccc2)n1C	-77*	?	-5%	?	?	-1%
O=C1CCc2cc(S(=O)(=O)Nc3ccccc3)cc3c2N1CCC3	21	-22%	-87%	0%	-19%	-2%
CC(=O)N1CCCc2cc(S(=O)(=O)N3CCC(C(=O)N(Cc4ccccc4)C(C)C)CC3)ccc21	·	?	·	·	23µM*	·
C=CCN1C(=O)C(CC(=O)Nc2ccc(OCCC)cc2)N(CCCN2CCN(Cc3ccccc3)CC2)C1=S (centres undefined)	-67*	21µM*	8%	?	23µM*	-3%
C/C(=N\N=C(N)N)c1ccc(Cl)cc1Cl	-92*	16µM*	?	?	8.2µM*	?
Cc1ccc2c(c1)N(C(=O)CCC(=O)NCC(C)c1ccccc1)CC(C)O2 (centres undefined)	-6	?	-1%	11%	?	-2%
N#CCSc1nc2[nH]ncc2c(=O)n1-c1ccccc1Br	-3	-34%	1%	3%	?	?
COc1cccc2sc(Nc3nc(-c4ccncc4)cs3)nc12	40	2.9µM*	?	21µM*	4.6µM*	13%
O=C(CCN1CCc2ccccc2C(c2ccccc2)C1)c1ccc2c(c1)OCCO2 (centres undefined)	-20	3.3µM*	?	5.2µM*	3.3µM*	?
O=C1NC(=O)C2C1C(c1cccs1)NN2Cc1ccccc1 (centres undefined)	-9	29µM*	?	7%	29µM*	-3%
SMILES	IL-1B inflam inh	TDP1 cell noCPT	SW480 rerep	MCF10A rereplic	TDP1 cell CPT	Chronic BCR inh
COc1cc(/C=C2\C(=O)N(C)C(=S)N2C)ccc1O	0	-23%	2%	?	-20%	?
Cc1ccc(C(=O)N2CCN(c3ccccc3)CC2)cc1NC(=O)c1ccco1	i	-4%	-5%	-3%	0%	-3%
CN1CCN(c2ccc(Cl)cc2NS(=O)(=O)c2ccccc2Cl)CC1	-6	?	0%	-1%	-15%	13%
COc1ccc(NC(=O)CCC2CCCCC2)cc1S(=O)(=O)N1CCCCC1	-20	?	1%	15%	?	-7%
CCCCc1nc2c(C)c(N)cnc2n1Cc1cccc([N+](=O)[O-])c1	-6	?	5%	1%	-1%	-13%
CC1CCCCC12NC(=O)N(CC(=O)N1CCN(S(=O)(=O)Cc3ccccc3)CC1)C2=O (centres undefined)	9	-26%	-8%	2%	-20%	?
COc1ccccc1NC(=O)c1ccccc1NC(=O)c1cccs1	-16	?	4%	12%	23µM*	?
O=S(=O)(NCC(c1ccco1)S(=O)(=O)c1cccs1)c1ccc(F)c(C(F)(F)F)c1 (centres undefined)	·	?	·	·	?	-1%
C/C(=N\NC(=O)c1c(Cl)cnn1C)c1cccc(NC(=O)COc2ccccc2)c1	-20	?	4%	16µM*	-24%	-3%
Cc1ccccc1-n1c(C)cc(/C=N/Nc2ccc([N+](=O)[O-])cn2)c1C	-13	?	?	3%	26µM*	?
NS(=O)(=O)c1ccc(CCNC(=O)Nc2ccc(Cl)c(Cl)c2)cc1	-11	23µM*	13%	?	?	?
COc1ccccc1C(=O)N(Cc1cc2cccc(C)c2nc1N1CCC(O)CC1)C1CC1	·	16µM*	·	·	-7%[9.04 µM]	·
COc1cc(NC(=O)c2ccc(Cl)cc2)c(OC)cc1NC(=O)CN1CCOCC1	?	?	-3%	?	?	?
CN(CC(=O)Nc1ccc(Cl)cc1)C(=O)c1cccc(S(=O)(=O)N2CCN(Cc3ccccc3)CC2)c1	?	5.2µM*	10%	?	5.8µM*	?
CCCOc1cccc(C2C(C(=O)c3cc4ccccc4o3)=C(O)C(=O)N2c2cc(C)on2)c1 (centres undefined)	8	?	26%	5.8µM*	?	5%
